According to PubChem BioAssay (Tox21):
The source made the active and inactive calls. Calls come from the whole dose curve; as a rule, active = well fitted curve in the direction sought with a large enough effect in the repeat runs; inconclusive = weak or mixed curves; inactive = flat fitted curve, though single readings scatter.

Assay: qHTS assay to test for compound auto fluorescence at 590 nm (red) in HEK293 cell free culture (AID 720683)
Details: cell-free medium autofluorescence, Ex540/Em590 red; series mostly up to 46 µM; fluorescence, % of fluorescent control: at the top concentration
Text: U.S. Tox21 Program National Center for Advancing Translational Sciences [NCATS] NIH Chemical Genomics Center [NCGC] U.S. Environmental Protection Agency [EPA] National Institutes of Environmental Health Sciences [NIEHS] National Toxicology Program [NTP] U.S. Food and Drug Administration [FDA] Tox21 Assay Overview: Compound auto fluorescence often interferes with screening of the compound library against various biological targets and signaling pathways. Some of these compounds may have fluorophoric properties. Such properties may interfere with the assay outputs resulting in false positives and/or negatives. To decrease such complications and ensure the compound activities are relevant in terms of biological response, the Tox21 10K compound library was screened for auto fluorescence. From the fluorophores used as reporter signals in our screening assays, the auto fluorescence equivalencies of compounds against three fluorophores have been evaluated: Triamterene, Fluorescein and Rose Bengal sodium for blue, green and red fluorescence, respectively. The fluorescence intensities were measured using Excitation/Emission wavelengths at 405/460nm, 485/535nm and 540/590nm for blue, green and red labels, respectively. This assay includes the red fluorescence data.
Tox21 Assay Protocol Summary: 5 uL of culture medium (DMEM containing 10% FBS) per well was dispensed into black wall/clear bottom 1536-well plates using a Multidrop Combi Dispenser (ThermoFisher Scientific, Waltham, MA). After 23 nL compound or DMSO vehicle was transferred into assay plate by a pintool work station (Kalypsys, San Diego, CA), fluorescence intensities in the assay plates were measured by an Envision (PerkinElmer, Shelton, CT) plate reader using three labels for measuring blue, green and red fluorescence at […] 460, 535 and 590nm respectively.
% is set by controls: 0 for no effect and ±100 for the full control effect.

For `COc1ccc2c(c1)OC(C)(C)C(c1ccccc1)C2c1ccc(OCCN2CCCC2)cc1` (stereo not given), which “fluorescence, % of fluorescent control” value is on record?
The value was 0.276% (inactive).

Which “fluorescence, % of fluorescent control” value does the source give for `CN(C)c1ccc(C(=C2C=CC(=[N+](C)C)C=C2)c2c(O)c(S(=O)(=O)[O-])cc3cc(S(=O)(=O)O)ccc23)cc1` here?
Its value is -0.891% (inactive).

For `O=C(Cc1cccs1)N[C@@H]1C(=O)N2C(C(=O)[O-])=C(C[n+]3ccccc3)CS[C@H]12`, which “fluorescence, % of fluorescent control” value is on record?
Its value is 0.336% (inactive).

Which “fluorescence, % of fluorescent control” value does the source give for `Cn1cc(NC(=O)c2cc(NC(=O)c3cc(NC=O)cn3C)cn2C)cc1C(=O)NCCC(=N)N` here?
Its value is -0.0897% (inactive).

Which “fluorescence, % of fluorescent control” value does the source give for `O=[N+]([O-])O[C@@H]1CO[C@H]2[C@@H]1OC[C@@H]2O` here?
Its value is 0.4% (inactive).

For `O=C(O)[C@@H](O)[C@H](O)[C@H](O)[C@@H](O)C(=O)O` (tested in a mixture with another compound), which “fluorescence, % of fluorescent control” value is on record?
Its value is 0.367% (inactive).

Which “fluorescence, % of fluorescent control” value does the source give for `COC(=O)CCC(=O)CN` here?
The value was -0.0458% (inactive).

For `Cc1cc(O)c2c(c1)O[C@@]1(C)CC[C@H]3C(C)(C)CCCC34CO[C@@H]2[C@H]41` (stereo not given in full), which “fluorescence, % of fluorescent control” value is on record?
The value was -0.0881% (inactive).

For `O=C(CCCN1CCC(n2c(=S)[nH]c3ccccc32)CC1)c1ccc(F)cc1`, which “fluorescence, % of fluorescent control” value is on record?
Its value is -0.544% (inactive).

For `Cn1nnnc1SCC1=C(C(=O)O)N2C(=O)[C@@H](NC(=O)[C@H](OC=O)c3ccccc3)[C@H]2SC1`, which “fluorescence, % of fluorescent control” value is on record?
The value was -0.0521% (inactive).

With `CC(C)(C)CC(=O)OCC(=O)[C@@]12OC(C)(C)O[C@@H]1C[C@H]1[C@@H]3CCC4=CC(=O)C=C[C@]4(C)[C@@]3(F)[C@@H](O)C[C@@]12C` as the molecule, how does the “fluorescence, % of fluorescent control” value read?
Its value is -0.712% (inactive).

Which “fluorescence, % of fluorescent control” value does the source give for `NC(=O)Oc1ccc(Cc2ccccc2)cc1` here?
The value was -0.247% (inactive).

For `CC1(C)S[C@@H]2[C@H](NC(=O)[C@H](N)c3ccccc3)C(=O)N2[C@H]1C(=O)OCOC(=O)[C@@H]1N2C(=O)C[C@H]2S(=O)(=O)C1(C)C`, which “fluorescence, % of fluorescent control” value is on record?
Its value is 0.142% (inactive).

With `OC[C@H]1O[C@@H](n2cnc3c2NC=NC[C@H]3O)C[C@@H]1O` as the molecule, how does the “fluorescence, % of fluorescent control” value read?
The value was 0% (inactive).

Which “fluorescence, % of fluorescent control” value does the source give for `CC[C@@]1(O)C(=O)OCc2c1cc1n(c2=O)Cc2cc3c([N+](=O)[O-])cccc3nc2-1` here?
The value was 0.191% (inactive).

Which “fluorescence, % of fluorescent control” value does the source give for `Nc1ncnc2c1ncn2[C@@H]1O[C@H](COP(=O)(O)OP(=O)(O)OP(=O)(O)O)[C@@H](O)[C@H]1O` here?
The value was 0.0952% (inactive).

Which “fluorescence, % of fluorescent control” value does the source give for `CC(C)NCC(O)COc1ccccc1-n1cccc1` (stereo not given) here?
Its value is 0.0022% (inactive).

Which “fluorescence, % of fluorescent control” value does the source give for `CCC(Cc1c(I)cc(I)c(O)c1I)C(=O)O` (stereo not given) here?
Its value is 0.052% (inactive).

With `CCOc1cc(-c2nccc3cc(OC)c(OC)cc23)cc(OCC)c1OCC` as the molecule, how does the “fluorescence, % of fluorescent control” value read?
Its value is -0.621% (inactive).

For `CCCCCCCCCCCCCCCCCCCCCCO`, which “fluorescence, % of fluorescent control” value is on record?
The value was -0.268% (inactive).

For `COc1ccc(C(=O)CCC(=O)O)c2ccccc12`, which “fluorescence, % of fluorescent control” value is on record?
The value was 0.077% (inactive).

With `CCCCCCCN(CC)CCCC(O)c1ccc(NS(C)(=O)=O)cc1` (stereo not given) as the molecule, how does the “fluorescence, % of fluorescent control” value read?
The value was 0.128% (inactive).

With `CCN(CC)CCOCCOC(=O)C(CC)(CC)c1ccccc1` as the molecule, how does the “fluorescence, % of fluorescent control” value read?
The value was -0.392% (inactive).

Which “fluorescence, % of fluorescent control” value does the source give for `CCCCCCCCCCCCCCCCCC(=O)OCCO` here?
Its value is 0.188% (inactive).

For `COc1ccccc1N1CCN(CCCC(=O)c2ccc(F)cc2)CC1`, which “fluorescence, % of fluorescent control” value is on record?
Its value is -0.136% (inactive).

Which “fluorescence, % of fluorescent control” value does the source give for `Nc1ncnc2c1ncn2CCOCP(=O)(O)O` here?
The value was -0.0337% (inactive).

For `C#C[C@]1(O)CC[C@H]2[C@@H]3CCC4=CCCC[C@@H]4[C@H]3C(=C)C[C@@]21CC`, which “fluorescence, % of fluorescent control” value is on record?
The value was 0.691% (inactive).

With `O=S(O)CNc1ccc(S(=O)(=O)c2ccc(NCS(=O)O)cc2)cc1` as the molecule, how does the “fluorescence, % of fluorescent control” value read?
Its value is 0.204% (inactive).

Which “fluorescence, % of fluorescent control” value does the source give for `O=C(Nc1ccc(Br)cc1)c1cc(Br)c(Br)s1` here?
Its value is -0.694% (inactive).

Which “fluorescence, % of fluorescent control” value does the source give for `FCOC(C(F)(F)F)C(F)(F)F` here?
Its value is 0.31% (inactive).

For `CCSc1ccc2c(c1)N(CCCN1CCN(C)CC1)c1ccccc1S2`, which “fluorescence, % of fluorescent control” value is on record?
The value was 0.0115% [at 18.6 µM] (inactive).

For `C[C@@H]1C[C@H]2C3C[C@H](F)C4=CC(=O)C=CC4(C)[C@@]3(F)[C@@H](O)CC2(C)[C@@]1(O)C(=O)COC(=O)C(C)(C)C` (stereo not given in full), which “fluorescence, % of fluorescent control” value is on record?
Its value is -0.988% (inactive).

Which “fluorescence, % of fluorescent control” value does the source give for `CC(C)CN(C[C@@H](O)[C@H](Cc1ccccc1)NC(=O)O[C@@H]1CCOC1)S(=O)(=O)c1ccc(N)cc1` here?
Its value is -0.208% (inactive).

Which “fluorescence, % of fluorescent control” value does the source give for `CN1c2c(nc(N)[nH]c2=O)NCC1CNc1ccc(C(=O)NC(CCC(=O)O)C(=O)O)cc1` (stereo not given) here?
The value was 0.102% (inactive).

With `CO[C@@]1(NC(=O)C2SC(=C(C(N)=O)C(=O)O)S2)C(=O)N2C(C(=O)O)=C(CSc3nnnn3C)CS[C@@H]21` (stereo not given in full) as the molecule, how does the “fluorescence, % of fluorescent control” value read?
Its value is -0.0806% [at 18.6 µM] (inactive).

With `CN1C(=O)CN2CCc3ccccc3C2c2cc(Cl)ccc21` (stereo not given) as the molecule, how does the “fluorescence, % of fluorescent control” value read?
The value was 0.0649% (inactive).

For `Cn1c(O)c(N=NC(N)=S)c2ccccc21`, which “fluorescence, % of fluorescent control” value is on record?
Its value is 0.718% (inactive).

With `COc1cc2c(cc1OC)[C@@H](c1ccccc1)CN(C)CC2` as the molecule, how does the “fluorescence, % of fluorescent control” value read?
The value was 0.0269% (inactive).

For `C[C@H]1C[C@@H]2[C@H]([C@@H](O)C[C@@]3(C)[C@H]2CC[C@]3(O)C(=O)COC(=O)CCC(=O)O)[C@@]2(C)C=CC(=O)C=C12`, which “fluorescence, % of fluorescent control” value is on record?
Its value is -0.0009% (inactive).

Which “fluorescence, % of fluorescent control” value does the source give for `CO[C@H]1C[C@H](O[C@@H]2/C(C)=C/C[C@@H]3C[C@@H](C[C@]4(CC[C@H](C)[C@@H](C5CCCCC5)O4)O3)OC(=O)[C@@H]3C=C(C)/C(=N/O)[C@H]4OC/C(=C\C=C\[C@@H]2C)[C@]43O)O[C@@H](C)[C@@H]1O` here?
Its value is 0.163% (inactive).
